# Measured values reported in PubChem BioAssay AID1430 (University of Pittsburgh Molecular Library Screening Center, 2008).
# Screen size: about 220,000 compounds; about 240 (0.11%) were called active.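 How the source made its calls: active means inhibition of 50% or more in the single-dose primary screen; inactive means inhibition below 50%.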 This excerpt belongs to a sample that is enriched for actives.
# System: hexokinase 1 [Trypanosoma brucei]
# Experiment: Trypanosoma brucei hexokinase 1 inhibitors, primary screen, biochemical, G6PDH-coupled NADH absorbance, MLSCN library (AID 1430)
# Conditions: recombinant TbHK1, G6PDH-coupled NADH A340; at 10 µM; active compounds read high
row,Compound,inhibition
1,CC(=O)Nc1ccc(NC(=O)C(C)OC(=O)c2ccccc2C(=O)c2ccc(Cl)c([N+](=O)[O-])c2)cc1 (centres undefined),-6.27% (inactive)
2,COC(C[C@H](O)CC(=O)COCc1ccccc1)OC,-5.95% (inactive)
3,CCOC(=O)C1(Cc2ccc(Cl)cc2)CCN(C(=O)C2=NNC(=O)CC2)CC1,-7.3% (inactive)
4,CCCSc1ncccc1C(=O)O,-11% (inactive)
5,COC(=O)c1c(NC(=O)CCCC(=O)O)sc2c1CCCCC2,-10.9% (inactive)
6,Cc1onc(C(=O)NCc2ccc(F)cc2)c1[N+](=O)[O-],-2.07% (inactive)
7,CCc1ccc(-c2nn(-c3ccccc3)cc2CSC(=N)N)cc1,14% (inactive)
8,COc1ccc(C(C(=O)NC(C)(C)C)N(C(=O)Cn2nnc3ccccc32)c2ccc(C(C)=O)cc2)cc1O (centres undefined),-2.52% (inactive)
9,Cc1ccc(NC(=O)Nc2cc(-c3ccccc3)nn2C)cc1Cl,-21.8% (inactive)
10,COc1cc(/C=C2\SC(=S)N(Nc3ncc(C(F)(F)F)cc3Cl)C2=O)cc(OC)c1OC,-3.09% (inactive)
11,O=C(CCc1[nH]c2ccccc2c1Sc1ccccc1)N(CCO)CCO,19.8% (inactive)
12,Cc1ccc2[nH]c(C)c(CCNC(=O)NC3CCCCC3)c2c1,-1.75% (inactive)
13,Cc1ccc(Nc2nc(CSc3nnc(-c4ccncc4)n3-c3ccccc3C)cs2)cc1,-6.74% (inactive)
14,COC(=O)c1c(NC(=O)COC(=O)[C@@H](NS(=O)(=O)c2ccccc2)C(C)C)sc2c1CCC2,-13.7% (inactive)
15,CC(C)[C@H](NC(=O)c1ccc(F)cc1)C(=O)OCC(=O)NC(=O)c1cccn1C,-0.221% (inactive)
16,O=C1C(=O)N(c2ccccc2)c2ccccc21,-11.4% (inactive)
17,Cc1ccc(-c2nc(SCC(=O)Nc3ccccc3OC(F)F)c3c(C)c(C(=O)O)sc3n2)cc1,-36.7% (inactive)
18,Cc1cc(C(=O)N/N=C/c2cc([N+](=O)[O-])cc(C)c2O)n[nH]1,1.39% (inactive)
19,COc1ccccc1NC(=O)CC(NCCN(C)C)C(=O)O (centres undefined),-1.3% (inactive)
20,Cc1nc2nc[nH]n2c(=O)c1C/C=C/c1ccccc1,-2.13% (inactive)
21,O=C(/C=C\c1ccc2c(c1)OCO2)NC1(C(=O)Nc2ccc3c(c2)OCCO3)CCCCC1,-15.6% (inactive)
22,COC(=O)C1CCN(C(=O)c2cc(=O)[nH]c3ccccc23)CC1,-8.77% (inactive)
23,COc1ccc(NS(=O)(=O)c2cc(NC(=O)CC(=O)c3ccc([N+](=O)[O-])cc3)ccc2C)cc1,-3.8% (inactive)
24,COc1cccc(/C=N/Nc2ncc(C(F)(F)F)cc2Cl)c1O,73.5% (active)

row,Compound,inhibition
1,COc1cccc(CC2(CO)CCCN(Cc3nc(-c4cccs4)oc3C)C2)c1 (centres undefined),6.9% (inactive)
2,COCCNc1cc(NCCOC)c([N+](=O)[O-])cc1[N+](=O)[O-],-26.9% (inactive)
3,COc1ccc(OC)c(NC(=O)N[C@H](Cc2ccccc2)C(=O)NN)c1,-2.36% (inactive)
4,C[n+]1ccccc1C1CCCC/C1=N\Nc1ccc([N+](=O)[O-])cc1[N+](=O)[O-] (centres undefined),-18.3% (inactive)
5,COc1ccc(C(C#N)Nc2ccccc2C)cc1 (centres undefined),4.57% (inactive)
6,Cc1ccccc1NC(=S)N(CCCN1CCOCC1)Cc1cccs1,25.4% (inactive)
7,C/C(=N/Nc1ccc(Cl)cc1)c1cnnc(-c2ccccc2)n1,-3.6% (inactive)
8,Brc1ccc(-c2noc(-c3ccccc3)n2)o1,-6.63% (inactive)
9,CN(CC#CCC(c1ccccc1)c1ccccc1)C(C)(C)C,-4.21% (inactive)
10,CCOC(=O)CSC1=N/C(=C/c2ccc(-n3cncn3)cc2)C(=O)N1C(C)=O,-7.02% (inactive)
11,CC(C)COC(=O)n1c(=O)oc2ccc(S(=O)(=O)N3CCCCC3)cc21,-6.57% (inactive)
12,Fc1ccc(/C=N/Nc2nc(-c3cccnc3)nc3ccccc23)cc1,-55.8% (inactive)
13,C/C(CC1CC(C)(C)OC1=O)=N/Nc1nc(-c2ccccc2)cs1 (centres undefined),-4.91% (inactive)
14,Cc1ccc(/C=C/C(=O)Nc2ccc([N+](=O)[O-])c(NC(=O)/C=C/c3ccc(C)o3)c2)o1,-13.6% (inactive)
15,O=C(CCC1CCCN(C(=O)Cc2ccc(F)cc2)C1)N1CCN(c2ccccn2)CC1 (centres undefined),-6.3% (inactive)
16,C=CCN1C=C2C(=O)C(C)(OC(=O)CCc3ccccc3)C(=O)C=C2C=C1c1ccc(C#N)cc1 (centres undefined),-9.51% (inactive)
17,CCOCCCNC(=O)C(NC(=O)c1ccccc1O)c1ccccc1 (centres undefined),-9.74% (inactive)
18,CC1CCCN(C(=O)c2ccc3c(c2)C(=O)N(CCC2=CCCCC2)C3=O)C1 (centres undefined),9.11% (inactive)
19,COCCNC(=S)N/N=C/c1c(C)[nH]c2ccccc12,-58.6% (inactive)
20,Cc1ccc(NC(=O)Cn2c(=O)n(CCC(=O)NC3CCN(Cc4ccccc4)CC3)c(=O)c3ccccc32)cc1,1.82% (inactive)
21,Cc1nn(-c2ccccc2)c(=O)c2noc(C)c12,-6.64% (inactive)
22,COC(=O)c1nc(NC(=O)c2ccc(C(C)(C)C)cc2)n[nH]1,-1.14% (inactive)
23,O=C(Nc1ccc(N2C(=O)c3cccc4cccc(c34)C2=O)cc1)c1ccc(N2CCCCC2)c([N+](=O)[O-])c1,-9.23% (inactive)
24,Cc1ccc(CSc2nc3[nH]ncc3c(=O)[nH]2)cc1,-4.89% (inactive)

row,Compound,inhibition
1,CC(=O)Nc1ccc(Nc2c([N+](=O)[O-])cc(S(C)(=O)=O)cc2[N+](=O)[O-])cc1,-2.68% (inactive)
2,Cc1ccc(NC(=O)C(=O)NCC2CCN(C(=O)c3cccc([N+](=O)[O-])c3)CC2)cc1,-4.84% (inactive)
3,COc1ccc(NC(=O)c2cc3nc(-c4ccccc4)cc(C)n3n2)cc1OC,-16.7% (inactive)
4,C/C(=N\Nc1cccc(C(=O)O)c1)c1ccc2c(c1)Nc1ccccc1S2,-4.39% (inactive)
5,Cc1ccc(C)c(NC(=S)NNC(=O)c2csc(C)c2)c1,3.89% (inactive)
6,N#Cc1ccc(Oc2ccc(C(F)(F)F)cc2NC(=O)c2ccc(F)cc2)cc1,-2.47% (inactive)
7,CN(C)c1ccc(C=C2C(=O)OC3(CCCC3)OC2=O)cc1,-24.4% (inactive)
8,COc1ccc(/C=N/S(=O)(=O)c2ccccc2)cc1OC,-6.73% (inactive)
9,N#C/C(C(=S)Nc1ccccc1)=C1/NN=C(N2CCOCC2)N1c1ccccc1,-22% (inactive)
10,C#CCOCCOCCOCCNc1nc(N2CCN(C(=O)[C@H](CCC(=O)O)n3cc(C(N)CO)nn3)CC2)nc(N2CCN(C(=O)[C@H](Cc3ccc(O)cc3)n3cc(C(N)[C@H](C)CC)nn3)CC2)n1 (some centres undefined),-6.04% (inactive)
11,O=[N+]([O-])c1cc(S(=O)(=O)N2CCCC2)ccc1NN=C1CCCC1,36.1% (inactive)
12,Cc1cc(OC(=O)c2ccccc2)c([N+](=O)[O-])c(=O)[nH]1,-5.67% (inactive)
13,O=C1NC(c2cccc(Cl)c2)Nc2ccccc21 (centres undefined),-2.98% (inactive)
14,S=C(NCc1ccc2c(c1)OCO2)NCc1ccco1,-4.45% (inactive)
15,COc1cc(Cl)c(C)cc1NC(=O)[C@@H]1CCCN1C(=O)c1cccs1,-2.99% (inactive)
16,S=c1nccc(-c2cc(Cl)sc2Cl)[nH]1,-7.08% (inactive)
17,COCCNC(=O)c1ccc(-n2c(SCc3cccnc3)nc3ccccc3c2=O)cc1,-6.28% (inactive)
18,O=C1CC(c2cccc(Cl)c2)CC(O)=C1C=Nc1ccccc1 (centres undefined),-3.36% (inactive)
19,CCCc1nc(-c2cc3cc(C)ccc3[nH]c2=O)no1,-10.1% (inactive)
20,COC(=O)c1ccc(NC(=S)NN2CCOCC2)cc1,0.284% (inactive)
21,CC12C(=O)N(c3ccccc3)C(=O)C1C(c1ccccc1)N1CCCN12 (centres undefined),-4.21% (inactive)
22,Cc1ccc(S(=O)(=O)NC(=O)Nc2nc(-c3ccc(F)c(F)c3)cs2)cc1,-8.79% (inactive)
23,CC1CC(C)CN(S(=O)(=O)c2ccc(C(=O)NN3CCOCC3)cc2)C1 (centres undefined),-4.58% (inactive)
24,Cn1nc(C(F)(F)F)cc1-c1ccc(/C=C(\C#N)C(=O)c2cccc(C(F)(F)F)c2)s1,20.2% (inactive)

row,Compound,inhibition
1,O=C(O)C(c1ccccc1)C1(O)CCCCC1 (centres undefined),-7.32% (inactive)
2,O=C(NNC(=O)c1csc(-c2cccnc2)n1)Nc1ccc(Cl)cc1,1.85% (inactive)
3,Cc1cc(Cl)ccc1OCCCC(=O)NCc1ccncc1,3.38% (inactive)
4,CC(C)(C)NC(=O)NCc1ccco1,3.59% (inactive)
5,CCC(CC)C(=O)N1CCN(c2cccc(C)c2C)CC1,-4.04% (inactive)
6,Cc1ccc(-n2nc(N)c3c(=O)oc(N(C)C)nc32)cc1,0.228% (inactive)
7,O=C1/C(=C\Nc2ccccc2)CCN1c1ncccn1,-65.9% (inactive)
8,CN(C)CCCO/N=C(\c1ccccc1)c1ccncc1,-6.34% (inactive)
9,COc1ccc(C(=O)NNc2cc(C)nc(NNC(=O)c3ccc(OC)cc3)n2)cc1,-5.16% (inactive)
10,Cc1ccc(C(=O)N/C(=C\c2ccco2)C(=O)N2CCSCC2)cc1C,-18.1% (inactive)
11,C/C(=N/NC(=O)CSc1ccccn1)c1ccc([N+](=O)[O-])cc1,-9.77% (inactive)
12,OC(CN1C2=NCCCN2c2ccccc21)c1ccc(Br)cc1 (centres undefined),-1.72% (inactive)
13,CC(C)CNC(=O)COC(=O)/C=C/c1ccco1,-4.39% (inactive)
14,Cc1c(C(N)=O)sc2ncn(CCOc3ccccc3)c(=O)c12,-3.42% (inactive)
15,CCc1ccc(CNC(=O)CCc2nc(-c3cccs3)no2)cc1,-2.08% (inactive)
16,O=C(Oc1ccccc1Cl)c1ccc(N2CCOCC2)c([N+](=O)[O-])c1,-7.89% (inactive)
17,C=C(C)C(=O)Nc1cccc(C2=NOC3(C2)C[C@H](C(N)=O)N(C(=O)C(c2ccccc2)c2ccccc2)C3)c1 (some centres undefined),7.7% (inactive)
18,Cc1cccc(OC(=O)c2sc3ncn(C)c(=O)c3c2C)c1,2% (inactive)
19,COC(=O)C1CCN(CC(N)=O)CC1,60.6% (active)
20,COC(=O)NNC(=O)C1CCC(C)CC1 (centres undefined),-0.712% (inactive)
21,COc1ccc(/C=N/NS(=O)(=O)c2ccc(NC(C)=O)cc2)cc1,-17.4% (inactive)
22,Cc1cc(=O)oc(C)c1C(=O)NC1CC(C)(C)NC(C)(C)C1,-4.42% (inactive)
